A short description of assay [1]: NCI Yeast Anticancer Drug Screen. Data for the rad50 strain (AID 155).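 Also: 0% = growth of vehicle-only cultures of the same strain.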 Particulars: S. cerevisiae rad50 strain growth inhibition, active compounds read high. In short, it runs like this:
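Relative growth inhibition (compound vs vehicle) was measured in yeast with a defined repair-gene alteration.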

A short description of assay [2]: NCI Yeast Anticancer Drug Screen. Data for the mec2-1 strain (AID 157). As to conditions: S. cerevisiae mec2-1 strain, active compounds read high. The procedure, abridged:
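Readout is yeast growth inhibition, normalised to vehicle-treated controls, in the mec2-1 strain exposed to compound.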

The nature of assay [3]: NCI Yeast Anticancer Drug Screen. Data for the sgs1 mgt1 strain (AID 161).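 Also: 0% = growth of cultures given vehicle only.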 Particulars: S. cerevisiae sgs1 mgt1 strain, active compounds read high. The procedure, abridged: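 Compounds are added to genetically altered yeast, and growth is compared with cultures given vehicle alone to give percent inhibition.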
The nature of assay [4]: NCI Yeast Anticancer Drug Screen. Data for the cln2 rad14 strain (AID 165).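 Also: 0% = growth equal to vehicle treated cultures.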 As to conditions: S. cerevisiae cln2 rad14 strain, active compounds read high. The procedure, abridged:
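Relative to vehicle controls, growth inhibition of compound-treated cln2 rad14 yeast was recorded.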

The nature of assay [5]: NCI Yeast Anticancer Drug Screen. Data for the bub3 strain (AID 167). Particulars: S. cerevisiae bub3 mutant strain, active compounds read high. The procedure, abridged: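 Screening used yeast with an engineered genetic alteration affecting cell cycle control. Compound-exposed cultures were compared with vehicle cultures, and reduced growth was taken as inhibition.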
The nature of assay [6]: NCI Yeast Anticancer Drug Screen. Data for the mlh1 rad18 strain (AID 175). Particulars: S. cerevisiae mlh1 rad18 strain growth inhibition, active compounds read high. In short, it runs like this: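 Test agents were incubated with a yeast strain of defined genotype (DNA damage repair defect). Inhibition of growth was derived by comparison with vehicle-exposed cultures.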
Setting [7] is: at 5.0 µM (retest, dose inferred, filed as 0.5).
Setting [8] is: at 50.0 µM (retest, dose inferred, filed as 5.0).

This is part of a sample that, as a whole, favours compounds with a hit. Of some 79,000 tested, about 15% had one in any assay. Unmarked numbers belong to inactive results. Activity calls are given as the source filed them. Rule as the data show it: active = growth inhibition above about 70%; inactive = the rest.

In the case of `O=C(OC12CC3CC(CC(C3)C1)C2)c1ccc(NCc2cc(O)ccc2O)cc1`, the growth inhibition is 39% in assay [1] (setting [7]); 94% (active) in assay [1] (setting [8]); 84.7% (active) in assay [1] (at 50.0 µM); 28% in assay [2] (setting [7]); 96% (active) in assay [2] (setting [8]); 88% (active) in assay [2] (at 50.0 µM). The growth inhibition in assay [3] (setting [7]) was 39%; in assay [3] (setting [8]), 95% (active); in assay [3] (at 50.0 µM), 90.8% (active); in assay [4] (setting [7]) it was 17%; in assay [4] (setting [8]), 95% (active); in assay [4] (at 50.0 µM), 87.8% (active). Further, the growth inhibition was 28% in assay [5] (setting [7]); 91% (active) in assay [5] (setting [8]); 89.8% (active) in assay [5] (at 50.0 µM); 32% in assay [6] (setting [7]); 94% (active) in assay [6] (setting [8]); 88.5% (active) in assay [6] (at 50.0 µM).

Take `COC(=O)[C@]1(C)CCC[C@]2(C)c3ccc(C(C)C)cc3C(=O)[C@@H](Br)[C@@H]12`: the growth inhibition was 0% in assay [1] (setting [7]); 9% in assay [1] (setting [8]); 74.2% (active) in assay [1] (at 50.0 µM); -2% in assay [2] (setting [7]); 46% in assay [2] (setting [8]); 51.9% in assay [2] (at 50.0 µM). In addition, the growth inhibition is 3% in assay [3] (setting [7]); 58% in assay [3] (setting [8]); 63.5% in assay [3] (at 50.0 µM); -12% in assay [4] (setting [7]); 44% in assay [4] (setting [8]); 22.1% in assay [4] (at 50.0 µM). In addition, the growth inhibition was 2% in assay [5] (setting [7]); 52% in assay [5] (setting [8]); 82.4% (active) in assay [5] (at 50.0 µM); -11% in assay [6] (setting [7]); 49% in assay [6] (setting [8]); 71.8% (active) in assay [6] (at 50.0 µM).

Regarding `[Cl-].[Rh+3].c1ccc(-c2ccnc3c2ccc2c(-c4ccccc4)ccnc23)cc1.c1ccc(-c2ccnc3c2ccc2c(-c4ccccc4)ccnc23)cc1.c1ccc(-c2ccnc3c2ccc2c(-c4ccccc4)ccnc23)cc1`, the growth inhibition in assay [1] (setting [7]) is -27%; in assay [1] (setting [8]) it was 65%; in assay [1] (at 50.0 µM) it was 97.1% (active); in assay [2] (setting [7]) it was -15%; in assay [2] (setting [8]) it was 26%; in assay [2] (at 50.0 µM), 88.9% (active). The growth inhibition in assay [3] (setting [7]) is -10%; in assay [3] (setting [8]) it was 87% (active); in assay [3] (at 50.0 µM), 94.5% (active); in assay [4] (setting [7]), -4%; in assay [4] (setting [8]) it was 43%; in assay [4] (at 50.0 µM) it was 85.7% (active). Besides, the growth inhibition in assay [5] (setting [7]) was -7%; in assay [5] (setting [8]), 38%; in assay [5] (at 50.0 µM), 90.8% (active); in assay [6] (setting [7]) it was -12%; in assay [6] (setting [8]) it was 88% (active); in assay [6] (at 50.0 µM), 95.9% (active).

For the compound `CC(C)(C)N/N=C(/Cc1nc2c3c(ccc2[nH]c1=O)C(=O)c1ccccc1C3=O)C(=O)NC1=C(Cl)C(=O)c2ccccc2C1=O`, the growth inhibition in assay [1] (setting [7]) is 27%; in assay [1] (setting [8]) it was 91% (active); in assay [1] (at 50.0 µM) it was 82.8% (active); in assay [2] (setting [7]), 0%; in assay [2] (setting [8]), 62%; in assay [2] (at 50.0 µM) it was 46.6%. The growth inhibition in assay [3] (setting [7]) was 27%; in assay [3] (setting [8]) it was 77% (active); in assay [3] (at 50.0 µM) it was 67.8%; in assay [4] (setting [7]) it was -24%; in assay [4] (setting [8]), 39%; in assay [4] (at 50.0 µM) it was 21.7%. For the same compound, the growth inhibition was 13% in assay [5] (setting [7]); 83% (active) in assay [5] (setting [8]); 67.1% in assay [5] (at 50.0 µM); 21% in assay [6] (setting [7]); 79% (active) in assay [6] (setting [8]); 42.4% in assay [6] (at 50.0 µM).

As to `COc1ccc(NC(=O)/C(=C/N2C(=O)/C(=C/c3ccc(OC)c(OC)c3)NC2=S)C(C)=O)cc1`, the growth inhibition was 5% in assay [1] (setting [7]); 66% in assay [1] (setting [8]); 54.3% in assay [1] (at 50.0 µM); -3% in assay [2] (setting [7]); 85% (active) in assay [2] (setting [8]); 53.1% in assay [2] (at 50.0 µM). Also, the growth inhibition in assay [3] (setting [7]) is -5%; in assay [3] (setting [8]) it was 86% (active); in assay [3] (at 50.0 µM) it was 51.9%; in assay [4] (setting [7]), -22%; in assay [4] (setting [8]) it was 51%; in assay [4] (at 50.0 µM), 37%. Also, the growth inhibition in assay [5] (setting [7]) was -21%; in assay [5] (setting [8]), 76% (active); in assay [5] (at 50.0 µM), 64.8%; in assay [6] (setting [7]), -6%; in assay [6] (setting [8]) it was 82% (active); in assay [6] (at 50.0 µM), 76.7% (active).

As to `CCN1CCCC(Nc2cc(C)nc(/N=C(/N)Nc3ccc(Cl)c(Cl)c3)n2)C1` (configuration not stated), the growth inhibition is 48% in assay [1] (setting [7]); 96% (active) in assay [1] (setting [8]); 90% (active) in assay [1] (at 50.0 µM); 32% in assay [2] (setting [7]); 98% (active) in assay [2] (setting [8]); 92% (active) in assay [2] (at 50.0 µM). Also, the growth inhibition in assay [3] (setting [7]) was 48%; in assay [3] (setting [8]) it was 97% (active); in assay [3] (at 50.0 µM), 86.7% (active); in assay [4] (setting [7]) it was 55%; in assay [4] (setting [8]), 86% (active); in assay [4] (at 50.0 µM), 82.7% (active). Also, the growth inhibition was 29% in assay [5] (setting [7]); 96% (active) in assay [5] (setting [8]); 83.6% (active) in assay [5] (at 50.0 µM); 57% in assay [6] (setting [7]); 97% (active) in assay [6] (setting [8]); 83.2% (active) in assay [6] (at 50.0 µM).

`C/C(=N/NC(N)=S)c1ccc(C)cc1`: the growth inhibition in assay [1] (setting [7]) is -4%; in assay [1] (setting [8]), 40%; in assay [1] (at 50.0 µM), 69%; in assay [2] (setting [7]) it was -4%; in assay [2] (setting [8]) it was 6%; in assay [2] (at 50.0 µM), 3.5%. Further, the growth inhibition was -5% in assay [3] (setting [7]); 2% in assay [3] (setting [8]); 40.2% in assay [3] (at 50.0 µM); -11% in assay [4] (setting [7]); -22% in assay [4] (setting [8]); 2.3% in assay [4] (at 50.0 µM). Moreover, the growth inhibition in assay [5] (setting [7]) was -13%; in assay [5] (setting [8]) it was -8%; in assay [5] (at 50.0 µM), 45%; in assay [6] (setting [7]), -4%; in assay [6] (setting [8]) it was 20%; in assay [6] (at 50.0 µM), 66.1%.

Regarding `CC(=O)C1Cc2ccccc2C1=O` (configuration not stated), the growth inhibition is 4% in assay [1] (setting [7]); 83% (active) in assay [1] (setting [8]); -9.4% in assay [1] (at 50.0 µM); 3% in assay [2] (setting [7]); 44% in assay [2] (setting [8]); 42.2% in assay [2] (at 50.0 µM). Besides, the growth inhibition in assay [3] (setting [7]) was 0%; in assay [3] (setting [8]), 91% (active); in assay [3] (at 50.0 µM), 41.1%; in assay [4] (setting [7]), 1%; in assay [4] (setting [8]) it was 50%; in assay [4] (at 50.0 µM), -13.1%. For the same compound, the growth inhibition in assay [5] (setting [7]) was 3%; in assay [5] (setting [8]), 93% (active); in assay [5] (at 50.0 µM) it was 9%; in assay [6] (setting [7]), 4%; in assay [6] (setting [8]) it was 90% (active); in assay [6] (at 50.0 µM), 71.8% (active).

In the case of `CCCCCCCCCCCCNCCCc1ccccc1`, the growth inhibition in assay [1] (setting [7]) was 99% (active); in assay [1] (setting [8]) it was 98% (active); in assay [1] (at 50.0 µM) it was 98.1% (active); in assay [2] (setting [7]), 100% (active); in assay [2] (setting [8]), 99% (active); in assay [2] (at 50.0 µM), 99.2% (active). The growth inhibition in assay [3] (setting [7]) was 100% (active); in assay [3] (setting [8]) it was 99% (active); in assay [3] (at 50.0 µM), 98.5% (active); in assay [4] (setting [7]) it was 99% (active); in assay [4] (setting [8]), 97% (active); in assay [4] (at 50.0 µM), 98.8% (active). Besides, the growth inhibition in assay [5] (setting [7]) was 99% (active); in assay [5] (setting [8]) it was 99% (active); in assay [5] (at 50.0 µM), 98% (active); in assay [6] (setting [7]) it was 99% (active); in assay [6] (setting [8]), 99% (active); in assay [6] (at 50.0 µM) it was 98.5% (active).

The values above are taken from PubChem BioAssay (NCI).
